The text below walks through data of publication PMC7862700, “An all-to-all approach to the identification of sequence-specific readers for epigenetic DNA modifications on cytosine”.

Common to all, as to assay: DAPPL (digital affinity profiling via proximity ligation, sequencing); 10 mM Tris-HCl pH 7.5, 50 mM NaCl, 1 mM DTT, 4% glycerol, room temperature, 30 min; GST-TFs on glutathione beads, 16-mer random dsDNA library, 0.1% formaldehyde crosslink after washing; high values mean tight binding
What all share (conditions): protein: recombinant; tags: N-terminal GST; dsDNA, one strand shown

For one assay, the target named is T1, ERF (Homo sapiens, UniProt P50548 1-548).
T1 sequence: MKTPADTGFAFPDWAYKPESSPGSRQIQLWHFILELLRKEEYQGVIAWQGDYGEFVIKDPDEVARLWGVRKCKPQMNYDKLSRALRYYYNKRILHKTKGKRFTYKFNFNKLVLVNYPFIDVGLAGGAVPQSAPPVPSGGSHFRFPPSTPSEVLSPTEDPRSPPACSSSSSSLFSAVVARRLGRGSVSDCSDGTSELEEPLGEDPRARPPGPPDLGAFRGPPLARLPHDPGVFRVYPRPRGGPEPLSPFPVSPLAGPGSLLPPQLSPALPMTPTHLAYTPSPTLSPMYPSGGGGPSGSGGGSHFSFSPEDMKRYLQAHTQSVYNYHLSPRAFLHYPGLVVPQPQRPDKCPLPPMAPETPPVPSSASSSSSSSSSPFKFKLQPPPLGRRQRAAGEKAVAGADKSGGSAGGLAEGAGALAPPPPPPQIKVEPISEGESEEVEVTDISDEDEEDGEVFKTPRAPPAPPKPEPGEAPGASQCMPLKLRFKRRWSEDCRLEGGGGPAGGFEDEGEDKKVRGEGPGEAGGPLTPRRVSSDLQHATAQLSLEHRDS
Put shortly: (§1)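 Pools were built from human transcription factors expressed in yeast as GST fusions, captured on glutathione beads and DNA-barcoded, along with a tag-only sample. Incubation with 200 nmole of a 16-mer random double-stranded DNA library lasted 30 min at room temperature in Tris/NaCl/DTT/glycerol buffer, and was followed by washing, 0.1% formaldehyde crosslinking, proximity ligation, PCR amplification and Illumina NextSeq500 sequencing. Binding signal is the quotient of each hexamer's read frequency for a factor and its frequency for the tag-only sample.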

For a further assay, the target named is T2, ETV3L (Homo sapiens, UniProt Q6ZN32 1-361).
T2 sequence: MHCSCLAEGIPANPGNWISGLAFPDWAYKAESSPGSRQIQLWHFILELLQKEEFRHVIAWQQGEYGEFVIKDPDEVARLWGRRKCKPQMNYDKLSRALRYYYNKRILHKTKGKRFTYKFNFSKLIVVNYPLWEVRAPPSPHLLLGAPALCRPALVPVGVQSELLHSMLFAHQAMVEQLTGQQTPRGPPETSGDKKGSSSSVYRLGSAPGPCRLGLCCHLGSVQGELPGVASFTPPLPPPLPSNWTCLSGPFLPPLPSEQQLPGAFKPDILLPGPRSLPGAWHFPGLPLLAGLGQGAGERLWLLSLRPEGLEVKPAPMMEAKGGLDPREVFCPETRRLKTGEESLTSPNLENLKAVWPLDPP
The gist of the method:
as §1

The target in the next assay is T3, ETS2 (Homo sapiens, UniProt P15036 1-469).
T3 sequence: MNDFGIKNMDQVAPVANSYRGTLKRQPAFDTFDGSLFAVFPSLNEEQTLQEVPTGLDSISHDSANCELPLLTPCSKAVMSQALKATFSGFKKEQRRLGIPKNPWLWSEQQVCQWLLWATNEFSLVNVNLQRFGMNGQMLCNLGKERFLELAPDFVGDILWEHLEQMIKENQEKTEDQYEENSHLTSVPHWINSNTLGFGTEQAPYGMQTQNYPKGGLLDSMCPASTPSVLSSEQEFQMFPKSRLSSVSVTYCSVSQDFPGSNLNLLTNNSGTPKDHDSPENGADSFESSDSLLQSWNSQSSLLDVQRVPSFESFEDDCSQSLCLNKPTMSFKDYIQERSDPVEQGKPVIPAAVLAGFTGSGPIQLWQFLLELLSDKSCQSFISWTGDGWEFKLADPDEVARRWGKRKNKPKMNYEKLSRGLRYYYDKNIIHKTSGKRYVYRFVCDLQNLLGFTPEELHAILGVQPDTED
The gist of the method: as §1

A further assay deals with T4, SPDEF (Homo sapiens, UniProt O95238 1-335).
T4 sequence: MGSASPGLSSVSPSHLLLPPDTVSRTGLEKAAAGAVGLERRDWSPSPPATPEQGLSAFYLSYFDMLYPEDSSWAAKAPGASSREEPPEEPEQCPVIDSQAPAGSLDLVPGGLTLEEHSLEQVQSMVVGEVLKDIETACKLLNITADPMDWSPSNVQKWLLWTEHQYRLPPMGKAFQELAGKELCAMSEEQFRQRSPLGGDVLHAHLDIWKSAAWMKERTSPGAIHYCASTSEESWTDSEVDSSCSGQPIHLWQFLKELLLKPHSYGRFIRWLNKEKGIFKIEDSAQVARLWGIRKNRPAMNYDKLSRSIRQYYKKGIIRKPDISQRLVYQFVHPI
The gist of the method:
as §1

The next assay addresses T5, ETV7 (Homo sapiens, UniProt Q9Y603 1-341).
T5 sequence: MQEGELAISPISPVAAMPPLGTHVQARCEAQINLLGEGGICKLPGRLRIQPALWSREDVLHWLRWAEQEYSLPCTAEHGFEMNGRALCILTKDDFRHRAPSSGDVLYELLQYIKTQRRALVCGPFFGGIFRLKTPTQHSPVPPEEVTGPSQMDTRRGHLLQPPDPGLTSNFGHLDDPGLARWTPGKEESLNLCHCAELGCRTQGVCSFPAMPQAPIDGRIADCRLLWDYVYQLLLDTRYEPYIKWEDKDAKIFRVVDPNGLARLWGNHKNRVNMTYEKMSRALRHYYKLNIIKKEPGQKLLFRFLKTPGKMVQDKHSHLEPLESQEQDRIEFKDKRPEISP
The gist of the method: as §1

A further assay has as its target T6, ELF5 (Homo sapiens, UniProt Q9UKW6-2 1-255).
T6 sequence: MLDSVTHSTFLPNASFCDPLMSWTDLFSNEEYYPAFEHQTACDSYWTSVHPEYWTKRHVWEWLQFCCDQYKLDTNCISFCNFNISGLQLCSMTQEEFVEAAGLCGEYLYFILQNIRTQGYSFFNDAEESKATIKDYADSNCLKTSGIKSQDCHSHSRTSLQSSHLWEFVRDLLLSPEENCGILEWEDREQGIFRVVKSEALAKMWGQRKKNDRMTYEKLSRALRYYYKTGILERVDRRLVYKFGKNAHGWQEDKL
The gist of the method: as §1

For the next assay, the target named is T7, ETV3 (Homo sapiens, UniProt P41162-2 1-143).
T7 sequence: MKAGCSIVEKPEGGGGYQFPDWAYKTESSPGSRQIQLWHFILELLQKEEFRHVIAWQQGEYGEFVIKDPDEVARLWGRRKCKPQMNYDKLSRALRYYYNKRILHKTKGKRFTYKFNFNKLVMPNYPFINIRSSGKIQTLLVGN
Put shortly:
as §1

For the next assay, the target named is ETV6 (Homo sapiens, UniProt P41212 1-452). Put shortly: as §1
Sequence of ETV6 (P41212 whole entry): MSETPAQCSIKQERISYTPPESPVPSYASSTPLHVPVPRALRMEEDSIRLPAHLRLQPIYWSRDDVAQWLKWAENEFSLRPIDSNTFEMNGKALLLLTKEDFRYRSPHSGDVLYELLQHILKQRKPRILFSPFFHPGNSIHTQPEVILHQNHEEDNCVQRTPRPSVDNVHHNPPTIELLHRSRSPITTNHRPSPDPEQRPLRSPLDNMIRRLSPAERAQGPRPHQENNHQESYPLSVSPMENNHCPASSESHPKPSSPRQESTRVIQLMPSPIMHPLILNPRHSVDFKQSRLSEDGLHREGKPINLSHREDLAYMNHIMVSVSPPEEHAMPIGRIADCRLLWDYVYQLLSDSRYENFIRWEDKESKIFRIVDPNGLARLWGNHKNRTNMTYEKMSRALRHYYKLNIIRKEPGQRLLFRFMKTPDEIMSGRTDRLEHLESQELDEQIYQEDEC

Turning to CAACTA, the binding signal was 1.24 fold enrichment (6-mer frequency, TF over GST control) in the assay with ERF; 1.29 fold enrichment (6-mer frequency, TF over GST control) with ETV3L; 1.3 fold enrichment (6-mer frequency, TF over GST control) with ETS2; 1.32 fold enrichment (6-mer frequency, TF over GST control) with SPDEF; 1.24 fold enrichment (6-mer frequency, TF over GST control) with ETV7; 1.26 fold enrichment (6-mer frequency, TF over GST control) with ELF5. The binding signal with ETV3 was 1.2 fold enrichment (6-mer frequency, TF over GST control); with ETV6, 1.25 fold enrichment (6-mer frequency, TF over GST control).

For CACCAT, the binding signal is 1.12 fold enrichment (6-mer frequency, TF over GST control) with ERF; 1.16 fold enrichment (6-mer frequency, TF over GST control) with ETV3L; 1.08 fold enrichment (6-mer frequency, TF over GST control) in the assay with ETS2; 1.02 fold enrichment (6-mer frequency, TF over GST control) with SPDEF; 1.15 fold enrichment (6-mer frequency, TF over GST control) with ETV7; 1.1 fold enrichment (6-mer frequency, TF over GST control) in the assay with ELF5. Also, the binding signal with ETV3 was 1.05 fold enrichment (6-mer frequency, TF over GST control); in the assay with ETV6 it was 1.04 fold enrichment (6-mer frequency, TF over GST control).

Regarding TCTGGT, the binding signal was 1.34 fold enrichment (6-mer frequency, TF over GST control) in the assay with ERF; 1.26 fold enrichment (6-mer frequency, TF over GST control) with ETV3L; 1.16 fold enrichment (6-mer frequency, TF over GST control) with ETS2; 1.28 fold enrichment (6-mer frequency, TF over GST control) with SPDEF; 1.35 fold enrichment (6-mer frequency, TF over GST control) in the assay with ETV7; 1.26 fold enrichment (6-mer frequency, TF over GST control) with ELF5. The binding signal with ETV3 was 1.29 fold enrichment (6-mer frequency, TF over GST control); with ETV6 it was 1.17 fold enrichment (6-mer frequency, TF over GST control).

CCGACT: the binding signal is 1.5 fold enrichment (6-mer frequency, TF over GST control) with ERF; 1.6 fold enrichment (6-mer frequency, TF over GST control) with ETV3L; 1.54 fold enrichment (6-mer frequency, TF over GST control) with ETS2; 1.45 fold enrichment (6-mer frequency, TF over GST control) with SPDEF; 1.32 fold enrichment (6-mer frequency, TF over GST control) with ETV7; 1.41 fold enrichment (6-mer frequency, TF over GST control) with ELF5. Besides, the binding signal with ETV3 was 1.34 fold enrichment (6-mer frequency, TF over GST control); in the assay with ETV6, 1.51 fold enrichment (6-mer frequency, TF over GST control).

Turning to TTGATC, the binding signal with ERF was 1.23 fold enrichment (6-mer frequency, TF over GST control); with ETV3L, 1.2 fold enrichment (6-mer frequency, TF over GST control); with ETS2, 1.1 fold enrichment (6-mer frequency, TF over GST control); in the assay with SPDEF, 1.24 fold enrichment (6-mer frequency, TF over GST control); with ETV7, 1.08 fold enrichment (6-mer frequency, TF over GST control); with ELF5, 1.21 fold enrichment (6-mer frequency, TF over GST control). For the same sequence, the binding signal is 1.26 fold enrichment (6-mer frequency, TF over GST control) with ETV3 and 1.09 fold enrichment (6-mer frequency, TF over GST control) with ETV6.

With CAAATG, the binding signal with ERF is 1.25 fold enrichment (6-mer frequency, TF over GST control); in the assay with ETV3L, 1.11 fold enrichment (6-mer frequency, TF over GST control); with ETS2 it was 1.15 fold enrichment (6-mer frequency, TF over GST control); in the assay with SPDEF, 1.19 fold enrichment (6-mer frequency, TF over GST control); with ETV7, 1.2 fold enrichment (6-mer frequency, TF over GST control); with ELF5, 1.1 fold enrichment (6-mer frequency, TF over GST control). Besides, the binding signal in the assay with ETV3 is 1.13 fold enrichment (6-mer frequency, TF over GST control); with ETV6, 1.18 fold enrichment (6-mer frequency, TF over GST control).

On to TGTTAC, for which the binding signal in the assay with ERF is 1.3 fold enrichment (6-mer frequency, TF over GST control); in the assay with ETV3L, 1.41 fold enrichment (6-mer frequency, TF over GST control); with ETS2, 1.39 fold enrichment (6-mer frequency, TF over GST control); in the assay with SPDEF, 1.54 fold enrichment (6-mer frequency, TF over GST control); with ETV7, 1.42 fold enrichment (6-mer frequency, TF over GST control); with ELF5 it was 1.43 fold enrichment (6-mer frequency, TF over GST control). Moreover, the binding signal in the assay with ETV3 is 1.44 fold enrichment (6-mer frequency, TF over GST control); with ETV6 it was 1.31 fold enrichment (6-mer frequency, TF over GST control).
